# Read-outs that look alike come from different tables or passages of the source.
# Experiments:
# [1] = system: CDK16; set-up: species or system human, MV4-11 + K-562 + COLO205 + SK-N-BE2 + OVCAR-8; conditions: read-out: apparent Kd, n = 1
# [2] = system: CDK2; set-up: species or system human, MV4-11 + K-562 + COLO205 + SK-N-BE2 + OVCAR-8; conditions: read-out: apparent Kd, n = 1
# [3] = system: NUAK1; set-up: species or system human, MV4-11 + K-562 + COLO205 + SK-N-BE2 + OVCAR-8; conditions: read-out: apparent Kd, compound concentrations: 100 nM and 1000 nM (sheet 'Samples'), n = 1
# [4] = system: NUAK2; set-up: species or system human, MV4-11 + K-562 + COLO205 + SK-N-BE2 + OVCAR-8; conditions: read-out: apparent Kd; compound concentrations: 100 nM and 1000 nM (sheet 'Samples'), CATDS: 0.14838950263404099; n = 1
# [5] = system: STK3; set-up: species or system human, MV4-11 + K-562 + COLO205 + SK-N-BE2 + OVCAR-8; conditions: read-out: apparent Kd; compound concentrations: 100 nM and 1000 nM (sheet 'Samples'), CATDS: 0.13207546439769999; n = 1
# [6] = system: STK4; set-up: species or system human, MV4-11 + K-562 + COLO205 + SK-N-BE2 + OVCAR-8; conditions: read-out: apparent Kd; compound concentrations: 100 nM and 1000 nM (sheet 'Samples'), CATDS: 0.136772712102746; n = 1
# [7] = system: CDK4; set-up: species or system human, MV4-11 + K-562 + COLO205 + SK-N-BE2 + OVCAR-8; conditions: read-out: apparent Kd; compound concentrations: 100 nM and 1000 nM (sheet 'Samples'), CATDS: 3.5176707262462401E-2; n = 1
# [8] = system: CDK9; set-up: species or system human, MV4-11 + K-562 + COLO205 + SK-N-BE2 + OVCAR-8; conditions: read-out: apparent Kd; compound concentrations: 100 nM and 1000 nM (sheet 'Samples'), CATDS: 6.6122234274616706E-2; n = 1
# [9] = system: CDKL5; set-up: species or system human, MV4-11 + K-562 + COLO205 + SK-N-BE2 + OVCAR-8; conditions: read-out: apparent Kd, n = 1
# [10] = system: CLK1; set-up: species or system human, MV4-11 + K-562 + COLO205 + SK-N-BE2 + OVCAR-8; conditions: read-out: apparent Kd; compound concentrations: 100 nM and 1000 nM (sheet 'Samples'), CATDS: 0.131869322388253; n = 1
# [11] = system: CLK4; set-up: species or system human, MV4-11 + K-562 + COLO205 + SK-N-BE2 + OVCAR-8; conditions: read-out: apparent Kd, n = 1
# [12] = system: CSNK1D; set-up: species or system human, MV4-11 + K-562 + COLO205 + SK-N-BE2 + OVCAR-8; conditions: read-out: apparent Kd, compound concentrations: 100 nM and 1000 nM (sheet 'Samples'), n = 1
# [13] = system: CSNK1E; set-up: species or system human, MV4-11 + K-562 + COLO205 + SK-N-BE2 + OVCAR-8; conditions: read-out: apparent Kd, compound concentrations: 100 nM and 1000 nM (sheet 'Samples'), n = 1
# [14] = system: DYRK1A; set-up: species or system human, MV4-11 + K-562 + COLO205 + SK-N-BE2 + OVCAR-8; conditions: read-out: apparent Kd; compound concentrations: 100 nM and 1000 nM (sheet 'Samples'), CATDS: 4.1731549571109597E-2; n = 1
# [15] = system: FLT3; set-up: species or system human, MV4-11 + K-562 + COLO205 + SK-N-BE2 + OVCAR-8; conditions: read-out: apparent Kd; compound concentrations: 100 nM and 1000 nM (sheet 'Samples'), CATDS: 6.99540125282513E-2; n = 1
# [16] = system: GSK3A; set-up: species or system human, MV4-11 + K-562 + COLO205 + SK-N-BE2 + OVCAR-8; conditions: read-out: apparent Kd; compound concentrations: 100 nM and 1000 nM (sheet 'Samples'), CATDS: 0.103253823443788; n = 1
# [17] = system: GSK3B; set-up: species or system human, MV4-11 + K-562 + COLO205 + SK-N-BE2 + OVCAR-8; conditions: read-out: apparent Kd; compound concentrations: 100 nM and 1000 nM (sheet 'Samples'), CATDS: 9.7411606637186801E-2; n = 1
# [18] = system: ICK; set-up: species or system human, MV4-11 + K-562 + COLO205 + SK-N-BE2 + OVCAR-8; conditions: read-out: apparent Kd; compound concentrations: 100 nM and 1000 nM (sheet 'Samples'), CATDS: 8.4231126757800603E-2; n = 1
# [19] = system: NEK9; set-up: species or system human, MV4-11 + K-562 + COLO205 + SK-N-BE2 + OVCAR-8; conditions: read-out: apparent Kd; compound concentrations: 100 nM and 1000 nM (sheet 'Samples'), CATDS: 3.4709334986352897E-2; n = 1
# [20] = system: NNT; set-up: species or system human, MV4-11 + K-562 + COLO205 + SK-N-BE2 + OVCAR-8; conditions: read-out: apparent Kd; compound concentrations: 100 nM and 1000 nM (sheet 'Samples'), CATDS: 3.3051747730414797E-2; n = 1
# [21] = target: Q6ZSR9 (human, UniProt Q6ZSR9); set-up: species or system MV4-11 + K-562 + COLO205 + SK-N-BE2 + OVCAR-8; conditions: read-out: apparent Kd; compound concentrations: 100 nM and 1000 nM (sheet 'Samples'), CATDS: 7.3176607259513596E-2; n = 1
# Q6ZSR9, sequence (Q6ZSR9 whole entry, looked up): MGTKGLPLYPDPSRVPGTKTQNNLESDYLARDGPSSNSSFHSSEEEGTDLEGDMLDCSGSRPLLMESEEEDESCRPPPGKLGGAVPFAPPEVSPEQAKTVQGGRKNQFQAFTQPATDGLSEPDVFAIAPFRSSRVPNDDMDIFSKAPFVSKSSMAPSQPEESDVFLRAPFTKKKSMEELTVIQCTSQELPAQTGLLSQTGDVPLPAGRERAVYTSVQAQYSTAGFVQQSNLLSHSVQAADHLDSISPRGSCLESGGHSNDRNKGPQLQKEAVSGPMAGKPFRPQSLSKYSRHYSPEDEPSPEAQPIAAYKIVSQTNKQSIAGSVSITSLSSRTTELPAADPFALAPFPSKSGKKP
# [22] = system: RIOK2; set-up: species or system human, MV4-11 + K-562 + COLO205 + SK-N-BE2 + OVCAR-8; conditions: read-out: apparent Kd; compound concentrations: 100 nM and 1000 nM (sheet 'Samples'), CATDS: 3.29501520790835E-2; n = 1
# [23] = system: TGFBR2; set-up: species or system human, MV4-11 + K-562 + COLO205 + SK-N-BE2 + OVCAR-8; conditions: read-out: apparent Kd, n = 1
# [24] = system: CDC42; set-up: species or system human, MV4-11 + K-562 + COLO205 + SK-N-BE2 + OVCAR-8; conditions: read-out: apparent Kd; compound concentrations: 100 nM and 1000 nM (sheet 'Samples'), CATDS: 8.3198711436125394E-2; n = 1
# [25] = system: CSNK1A1; set-up: species or system human, MV4-11 + K-562 + COLO205 + SK-N-BE2 + OVCAR-8; conditions: read-out: apparent Kd; compound concentrations: 100 nM and 1000 nM (sheet 'Samples'), CATDS: 8.7123517988238197E-2; n = 1
# [26] = system: MAPK10; set-up: species or system human, MV4-11 + K-562 + COLO205 + SK-N-BE2 + OVCAR-8; conditions: read-out: apparent Kd; compound concentrations: 100 nM and 1000 nM (sheet 'Samples'), CATDS: 0.11305020597261101; n = 1
# [27] = system: MAPK14; set-up: species or system human, MV4-11 + K-562 + COLO205 + SK-N-BE2 + OVCAR-8; conditions: read-out: apparent Kd; compound concentrations: 100 nM and 1000 nM (sheet 'Samples'), CATDS: 9.3591045937798004E-2; n = 1
# [28] = system: MAPK9; set-up: species or system human, MV4-11 + K-562 + COLO205 + SK-N-BE2 + OVCAR-8; conditions: read-out: apparent Kd; compound concentrations: 100 nM and 1000 nM (sheet 'Samples'), CATDS: 8.8395799729483998E-2; n = 1
# [29] = system: MAPKAPK2; set-up: species or system human, MV4-11 + K-562 + COLO205 + SK-N-BE2 + OVCAR-8; conditions: read-out: apparent Kd; compound concentrations: 100 nM and 1000 nM (sheet 'Samples'), CATDS: 0.13823017842708299; n = 1
# [30] = system: RIPK2; set-up: species or system human, MV4-11 + K-562 + COLO205 + SK-N-BE2 + OVCAR-8; conditions: read-out: apparent Kd; compound concentrations: 100 nM and 1000 nM (sheet 'Samples'), CATDS: 9.29117270749487E-2; n = 1
# [31] = system: CSNK2A1;CSNK2A3; set-up: species or system human, MV4-11 + K-562 + COLO205 + SK-N-BE2 + OVCAR-8; conditions: read-out: apparent Kd; compound concentrations:100 nM and 1000 nM (sheet 'Samples'); n = 1
# [32] = system: CSNK2A2; set-up: species or system human, MV4-11 + K-562 + COLO205 + SK-N-BE2 + OVCAR-8; conditions: read-out: apparent Kd; compound concentrations:100 nM and 1000 nM (sheet 'Samples'); n = 1
# [33] = compound concentrations:100 nM and 1000 nM (sheet 'Samples')
structure (smiles),measurement,setting,value
CC(C)=Cc1cccc2c1/C(=N/Nc1ccc(S(N)(=O)=O)cc1)C(=O)N2 [GW396574X],potency estimated from few doses,"[1]; compound concentrations: 100 nM and 1000 nM (sheet 'Samples'), CATDS: 0.172165115049177",778 nM
same,potency estimated from few doses,"[2]; compound concentrations: 100 nM and 1000 nM (sheet 'Samples'), CATDS: 0.26435202316191703",366 nM
same,potency estimated from few doses,[3]; CATDS: 0.20890182477098199,539 nM
same,potency estimated from few doses,[4],1080 nM
same,potency estimated from few doses,[5],1470 nM
same,potency estimated from few doses,[6],1330 nM
COc1cccc(Nc2nccc(-c3cnn4ncccc34)n2)c1 [GW810576X],potency estimated from few doses,"[1]; compound concentrations: 100 nM and 1000 nM (sheet 'Samples'), CATDS: 3.1157097879833801E-2",2230 nM
same,potency estimated from few doses,"[2]; compound concentrations: 100 nM and 1000 nM (sheet 'Samples'), CATDS: 3.2251458753321499E-2",1800 nM
same,potency estimated from few doses,[7],1130 nM
same,potency estimated from few doses,[8],119 nM
same,potency estimated from few doses,"[9]; compound concentrations: 100 nM and 1000 nM (sheet 'Samples'), CATDS: 0.306088725314409",8.45 nM
same,potency estimated from few doses,[10],29.2 nM
same,potency estimated from few doses,"[11]; compound concentrations: 100 nM and 1000 nM (sheet 'Samples'), CATDS: 7.3732839889054297E-2",90.9 nM
same,potency estimated from few doses,[12]; CATDS: 3.5838047250471398E-2,1030 nM
same,potency estimated from few doses,[13]; CATDS: 3.1149336029707601E-2,2230 nM
same,potency estimated from few doses,[14],529 nM
same,potency estimated from few doses,[15],103 nM
same,potency estimated from few doses,[16],45 nM
same,potency estimated from few doses,[17],50.3 nM
same,potency estimated from few doses,[18],67.5 nM
same,potency estimated from few doses,[19],1210 nM
same,potency estimated from few doses,[20],1570 nM
same,potency estimated from few doses,[3]; CATDS: 4.2227707983222298E-2,505 nM
same,potency estimated from few doses,[21],92.6 nM
same,potency estimated from few doses,[22],1590 nM
same,potency estimated from few doses,"[23]; compound concentrations: 100 nM and 1000 nM (sheet 'Samples'), CATDS: 8.2747157817186001E-2",70.2 nM
Fc1ccc(-c2nc3n(c2-c2ccncc2)CCS3)cc1 [GI98581X],potency estimated from few doses,[24],1530 nM
same,potency estimated from few doses,[25],1320 nM
same,potency estimated from few doses,[12]; CATDS: 0.37273157205877999,87.9 nM
same,potency estimated from few doses,[13]; CATDS: 0.16724223379061501,304 nM
same,potency estimated from few doses,[26],666 nM
same,potency estimated from few doses,[27],1070 nM
same,potency estimated from few doses,[28],1260 nM
same,potency estimated from few doses,[29],435 nM
same,potency estimated from few doses,[30],1090 nM
CC(C)COC(=O)c1ccc2c(c1)/C(=C/Nc1ccc(S(N)(=O)=O)cc1)C(=O)N2 [GW416981X],potency estimated from few doses,[1]; [33],964 nM
same,potency estimated from few doses,[2]; [33],587 nM
same,potency estimated from few doses,[9]; [33],1290 nM
same,potency estimated from few doses,[11]; [33],1480 nM
same,potency estimated from few doses,[31],477 nM
same,potency estimated from few doses,[32],246 nM
same,potency estimated from few doses,[23]; [33],1860 nM
